Screens as filed in PubChem BioAssay.
Most compounds without a hit are left out; they make up all but 10% or so of the library.
BAZ2B inh: BAZ2B (human) inhibition. Q9UIF8. 4.4% of 360,000 active. Potency, µM (top dose mostly 114 µM), for inactives: at the highest dose activity change, negative = inhibition, actives largely listed as inhibitors. AlphaScreen BAZ2B-H3K14Ac peptide displacement; note: potency is the fitted concentration of half-maximal effect; % is set by controls: 0 for no effect and ±100 for the full control effect; nearly all actives have a fitted effect of over 60% in size
Target sequence (Q9UIF8 whole entry, looked up): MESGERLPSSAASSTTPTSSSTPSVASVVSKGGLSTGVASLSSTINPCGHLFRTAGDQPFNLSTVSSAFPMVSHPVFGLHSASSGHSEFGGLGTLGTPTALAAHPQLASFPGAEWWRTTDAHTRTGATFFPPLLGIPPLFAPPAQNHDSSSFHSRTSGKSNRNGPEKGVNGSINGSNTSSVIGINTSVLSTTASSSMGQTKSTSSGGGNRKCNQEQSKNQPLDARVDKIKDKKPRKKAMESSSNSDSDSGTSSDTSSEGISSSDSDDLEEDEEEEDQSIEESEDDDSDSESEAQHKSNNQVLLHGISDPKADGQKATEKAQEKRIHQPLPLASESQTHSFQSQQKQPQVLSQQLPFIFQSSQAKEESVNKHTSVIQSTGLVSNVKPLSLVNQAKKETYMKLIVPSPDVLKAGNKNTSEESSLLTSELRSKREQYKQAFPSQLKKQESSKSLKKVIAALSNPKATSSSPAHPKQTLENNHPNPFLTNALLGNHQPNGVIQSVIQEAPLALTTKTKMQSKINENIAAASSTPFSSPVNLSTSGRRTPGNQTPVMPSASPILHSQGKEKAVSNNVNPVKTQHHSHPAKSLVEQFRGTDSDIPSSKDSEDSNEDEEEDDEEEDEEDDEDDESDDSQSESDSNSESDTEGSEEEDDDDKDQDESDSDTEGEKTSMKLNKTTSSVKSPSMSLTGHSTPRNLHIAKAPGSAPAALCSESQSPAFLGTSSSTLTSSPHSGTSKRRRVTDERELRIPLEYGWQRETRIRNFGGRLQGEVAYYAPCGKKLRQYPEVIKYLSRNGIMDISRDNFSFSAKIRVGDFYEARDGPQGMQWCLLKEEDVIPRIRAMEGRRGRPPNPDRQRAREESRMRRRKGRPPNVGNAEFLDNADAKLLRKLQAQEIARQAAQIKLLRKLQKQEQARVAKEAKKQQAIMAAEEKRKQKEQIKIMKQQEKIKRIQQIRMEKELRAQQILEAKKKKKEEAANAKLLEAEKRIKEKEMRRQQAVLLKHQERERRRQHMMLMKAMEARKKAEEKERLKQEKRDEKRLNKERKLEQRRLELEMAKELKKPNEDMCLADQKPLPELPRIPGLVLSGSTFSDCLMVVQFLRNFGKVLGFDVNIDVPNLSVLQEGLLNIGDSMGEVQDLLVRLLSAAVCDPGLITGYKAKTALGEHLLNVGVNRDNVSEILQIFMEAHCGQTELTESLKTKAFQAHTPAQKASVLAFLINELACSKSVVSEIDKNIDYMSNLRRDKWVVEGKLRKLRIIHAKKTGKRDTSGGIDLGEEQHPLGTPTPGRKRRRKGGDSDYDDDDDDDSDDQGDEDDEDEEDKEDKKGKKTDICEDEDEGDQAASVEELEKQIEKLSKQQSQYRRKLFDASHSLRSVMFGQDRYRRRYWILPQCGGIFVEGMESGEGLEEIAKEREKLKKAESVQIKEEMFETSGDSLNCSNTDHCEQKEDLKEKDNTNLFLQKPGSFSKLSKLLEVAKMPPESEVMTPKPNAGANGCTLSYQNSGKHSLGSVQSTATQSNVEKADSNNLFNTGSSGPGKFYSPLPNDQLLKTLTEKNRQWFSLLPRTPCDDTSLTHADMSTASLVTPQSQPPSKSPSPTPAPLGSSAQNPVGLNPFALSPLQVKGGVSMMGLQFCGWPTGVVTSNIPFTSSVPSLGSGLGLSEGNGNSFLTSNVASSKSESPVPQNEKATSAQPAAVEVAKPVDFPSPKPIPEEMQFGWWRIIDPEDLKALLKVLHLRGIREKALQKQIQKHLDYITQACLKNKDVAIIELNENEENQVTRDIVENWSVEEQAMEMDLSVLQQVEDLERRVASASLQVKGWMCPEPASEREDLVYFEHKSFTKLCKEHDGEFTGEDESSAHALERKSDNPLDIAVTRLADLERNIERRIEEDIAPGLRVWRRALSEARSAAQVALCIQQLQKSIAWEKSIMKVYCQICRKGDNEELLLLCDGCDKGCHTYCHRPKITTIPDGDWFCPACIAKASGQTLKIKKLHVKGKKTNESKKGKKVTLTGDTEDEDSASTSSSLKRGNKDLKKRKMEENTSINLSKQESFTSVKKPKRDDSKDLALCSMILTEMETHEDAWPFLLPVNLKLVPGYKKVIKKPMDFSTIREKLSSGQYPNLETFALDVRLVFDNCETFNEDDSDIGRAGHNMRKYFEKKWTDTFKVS
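AlphaScreen luminescence quantifies BAZ2B engagement of H3K14Ac peptide; the protein and biotinylated peptide are both at 50 nM final, buffer PBS pH 7.4 with 0.01% Tween-20, all steps at room temperature.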
G9a block: G9a (human) methyltransferase inhibition. G9a H3K9 monomethylation, AlphaScreen, 2 h. Potency, µM (top dose mostly 102 µM), inactives show at the top dose activity, negative = inhibition, actives largely listed as inhibitors. 8.8% of 350,000 active. AID 504332; note: potency is the fitted concentration of half-maximal effect; % is set by controls: 0 for no effect and ±100 for the full control effect; nearly all actives have a fitted effect of over 75% in size
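AlphaScreen detection with an anti-monomethyl H3K9 antibody quantified product after a 2 h room-temperature reaction containing 500 nM biotinylated H3K9 peptide, 20 µM SAM and 20 nM enzyme, which had been preincubated 15 min with compound.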
HP1b binding inh: HP1-beta chromodomain-methylated histone interaction inhibition; P83916; AlphaScreen HP1-beta / biotin-H3K9me3 peptide binding; Potency, µM (highest dose often 114 µM), inactives show at the top dose activity change, negative = inhibition, hits mostly inhibitors; 0.56% of 390,000 active; AID 540317; note: potency is the fitted concentration of half-maximal effect; nearly all actives have a fitted effect of over 70% in size
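Compound inhibition of the preformed complex between 50 nM HP1-beta and 50 nM biotinylated H3K9me3 peptide was read by AlphaScreen. Buffer was PBS pH 7.4 with 0.01% Tween-20. Incubations ran 30 min at room temperature, with 10 ug/mL donor/acceptor beads.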
CtBP-E1A blk: CtBP/E1A binding inhibition. 0.49% of 340,000 active. AID 651724. AlphaScreen GST-E1A/His-CtBP binding, 1536-well; active compounds read low. activity change, % (test concentration not listed); in the data active = activity change below about -65%; inconclusive = mostly about -30% to -63%; note: % is set by controls: 0 for no effect and ±100 for the full control effect
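Protein mix (5X: 125 nM each GST-E1A, His-CtBP) was incubated with pinned compound 2 h at 37 deg C in dark, in 50 mM Tris pH 8.0 buffer with 300 mM NaCl. Glutathione donor and nickel acceptor beads followed; AlphaScreen signal read after 1 h.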
JMJD2A Tudor: inhibitors of human JMJD2A Tudor domain; O75164; AlphaScreen JMJD2A-Tudor / H3K4me3 peptide binding; Potency, µM (titrated, usually from 114 µM), inactives show top-dose activity change, negative = inhibition, actives largely listed as inhibitors; 4.4% of 390,000 active; note: potency is the fitted concentration of half-maximal effect; % is set by controls: 0 for no effect and ±100 for the full control effect; nearly all actives have a fitted effect of over 50% in size
Six1-Eya2 blk: Six1/Eya2 interaction inhibition. AlphaScreen GST-Six1/His-Eya2 binding, biochemical; active compounds read low. Q15475+O00167. 0.56% of 360,000 active. activity change, % (concentration not given with the values); in the data active = activity change below about -65%; inconclusive = mostly about -30% to -63%; note: % is set by controls: 0 for no effect and ±100 for the full control effect
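AlphaScreen with GST-Six1 and His-Eya2 (5X mix: 250 nM and 500 nM), glutathione donor and nickel acceptor beads; buffer 50 mM Tris pH 8.0, 300 mM NaCl, 1 mM TCEP; 1 h at 37 C in the dark.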
* marks the source's active call; other numbers are inactive results; ? = inconclusive; · = no result shown; ! = not confirmed by another sample; [ ] = remark or other dose. Unless noted, calls come from the whole dose curve; as a rule, active = well fitted inhibition curve with a large enough effect; inconclusive = small, poorly fitted or top-dose-only effect; inactive = no such curve, though single readings can be large or run the other way.

SMILES	BAZ2B inh	G9a block	HP1b binding inh	CtBP-E1A blk	JMJD2A Tudor	Six1-Eya2 blk
Cc1ccc(CCC(=O)Nc2ccc(Cl)cc2)o1	?	?	7%	-7	-10%	-8
Nc1nonc1C(=O)N/N=C/c1cc(Br)ccc1O	7.9µM*	?	37%	-92*	18µM*	-93*
CCn1c(-c2cc(-c3ccccc3)sc2N)n[nH]c1=S	-20%	1.1µM*	27%	-8	-29%	-15
O=C(O)Cc1c[nH]c2ccc(O)cc12	·	24µM*!	30%	1	-9%	-1
CN1CCN(NC(=O)CN2C(=O)/C(=C/c3ccccc3F)SC2=S)CC1	?	50µM*	·	·	·	·
CC(C)CNC(=O)C1Nc2ccccc2C2C=CCC12 (configuration not stated)	·	·	-13%	-2	?	-2
O=C(Cc1ccccc1)Nc1cccc(S(=O)(=O)N2CCCCCC2)c1	2%	-1%[12.7 µM]	29%	0	-18%	-1
CN1CCN(S(=O)(=O)c2cccc(C(=O)Nc3nccs3)c2)CC1	-8%	-7%	19%	-20	?	-8
COc1ccc(S(=O)(=O)N2CCC(c3nnnn3-c3ccccc3)CC2)cc1OC	-27%	-10%[59 µM]	23%	·	-17%	·
CCn1c(SCC(=O)c2ccc(Br)cc2)nnc1C(C)NC(=O)Cc1ccc(OC)cc1 (configuration not stated)	5%	7%	1%	-1	-1%	5
Cc1cccc(C)c1NC(=O)/C(=C/c1ccco1)c1ccccc1	-37%	32µM*	1%	-11	-18%	-1
C#CCOCCOCCOCCNc1nc(N2CCN(C(=O)CCCCCCCCCCNC(=O)[C@@H](CCSC)n3cc(CCO)nn3)CC2)nc(N2CCN(C(=O)CCCCCCCCCCNC(=O)[C@H](CCCN=C(N)N)n3cc(C[C@@H](C)CC)nn3)CC2)n1	50µM*	-15%[2.33 µM]	-32%	-7	45µM*	-10
O=C(Nc1ccccc1NC(=O)c1ccco1)c1ccccc1	0%	-8%[59 µM]	2%	-5	-6%	1
O=C(NCc1cccs1)c1ccc2c(c1)N(Cc1cccc(F)c1)C(=O)c1ccccc1S2	0%	-23%[59 µM]	33%	·	-7%	·
CC(=O)c1cccc(NC(=O)c2cccc3c(-c4cccc(C(N)=O)c4)coc23)c1	·	·	·	?	·	-18
COc1cccc(N/N=C/c2cccc(Br)c2O)c1	?	2.2µM*	?	-7	-31%	-10
CC1(C)OC(c2ccccc2)=C/C(=C/C=C2C(=O)c3ccccc3C2=O)O1	1.4µM*	2.5µM*	?	-8	3.2µM*	-12
CCOC(=O)C1=C(C)NC(=O)C1CC(=O)Nc1ccccc1 (configuration not stated)	-10%	3.5µM*	·	·	·	·
COc1ccc(-n2c(=O)c3c(c4cc(OC)ccc4n3C)n(CC(=O)NCC3CCCO3)c2=O)cc1 (configuration not stated)	-4%	-5%[59 µM]	6%	·	-15%	·
O=C(O)C1Nc2c(Cl)cc(Cl)c(Cl)c2C2C=CCC12 (configuration not stated)	·	·	?	·	56µM*	2
CC(=Nc1cccc(O)c1)c1sc2ccccc2c1O	40µM*	?	17%	6	-10%	2
Cc1ccc2nc(Cl)c(/C=N/Nc3ccc(C(=O)O)cc3)cc2c1	?	50µM*	32%	3	-25%	-4
CCCC1=Nc2cc(C(=O)NCc3ccccc3)ccc2Sc2ccccc21	-27%	-31%[59 µM]	14%	·	-26%	·
CCc1ccc(NC(=O)CCCc2nnc3n(C(C)CC)c(=O)c4sccc4n23)cc1 (configuration not stated)	?	2%[59 µM]	13%	·	-14%	·
NC(=O)c1sc(=S)n2c1[nH]c(=O)c1sccc12	-23%	18µM*	-9%	-82*	?	?
SMILES	BAZ2B inh	G9a block	HP1b binding inh	CtBP-E1A blk	JMJD2A Tudor	Six1-Eya2 blk
Cc1nnc(NC(=O)CSc2nc3c([nH]c4ccccc43)c(=O)n2-c2ccc(Cl)cc2)s1	2%	17%[59 µM]	17%[57 µM]	·	-2%	·
COc1ccc(CN2C(=O)c3cccnc3C2=O)cc1S(=O)(=O)N1CCCC(C)C1 (configuration not stated)	56µM*	18%	41%	·	-11%	-1
CCOc1ccc2nc(SC3CC(=O)N(c4ccc(OC)cc4)C3=O)sc2c1 (configuration not stated)	-2%	13µM*	72%	1	1%[57.1 µM]	-1
COc1cccc(CN2CCC(C(=O)N3CCN(c4ccccc4F)CC3)CC2)c1	-33%	10µM*	?	0	8.9µM*	3
N=C1/C(=C\c2ccc(-c3cccc(Cl)c3)o2)C(=O)N=C2SC=C(c3ccccc3)N12	?	45µM*	?	-7	?	-9
CCCCCNC(=O)CCn1c(=O)[nH]c2ccccc2c1=O	-5%	3%[59 µM]	8%	·	-7%	·
CCCC(NC(=O)CCl)c1ccccc1 (configuration not stated)	7%	?	23%	11	-4%	11
Cc1nc(-c2ccc(Cl)cc2)sc1CCNC(=O)C(=O)Nc1ccc(F)cc1F	-2%	-1%[59 µM]	30%[57 µM]	·	0%	·
O=C(NCCCN1CCOCC1)c1ccc2c(c1)N(Cc1c(F)cccc1Cl)C(=O)c1ccccc1S2	?	35µM*	7%[57 µM]	·	?	-8
C=CCn1c(/N=C/c2ccc(OC)cc2)nc2ccccc21	-24%	-49%	20%	5	-11%	0
Cc1ccccc1Cn1c(=O)n(CC2CCC(C(=O)N3CCC(C)CC3)CC2)c(=O)c2sccc21 (configuration not stated)	?	-2%[59 µM]	31%	·	-27%	·
COc1ccc(-n2c(C)cc(=O)[nH]c2=O)cc1	1%	-28%	6%	4	-13%	6
COCCn1c(CNC(=O)c2cc(OC)c(OC)c(OC)c2)nc2cccnc21	-2%	-17%[59 µM]	28%[57 µM]	·	-10%	·
CCN(CC)CCN(C(=O)c1ccco1)c1nc2c(C)cccc2s1	-30%	-26%[59 µM]	35%	·	-36%	·
N#Cc1c(-c2ccccc2)nc(-c2ccncc2)[nH]c1=O	-2%	-2%	28%	·	-9%	1
